DAX1 inh = DAX1 (NR0B1) inhibitors, primary screen, cell-based, HEK293, Gal4-DAX1, luciferase luminescence | inhibition, % at 6.75 µM | HEK293 Gal4-DAX1 luciferase reporter | Nuclear receptor subfamily 0 group B member 1 (Homo sapiens), P51843 | actives 0.99% (n = 340,000);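 active means inhibition above the mean over all tested compounds plus 3 SD, cut at about 4.2% in these data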;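 further: 0% = DAX1-transfected cells with DMSO and 100% = empty-vector control cells with DMSO; inhibition shows as a rise in luminescence from relieved DAX1 repression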
AHR act = AHR activators, primary screen, cell-based, luminescence, luciferase reporter, human | actives 2.5% (n = 320,000) | activation, % at 5 µM | AHR-responsive luciferase reporter cells | Aryl hydrocarbon receptor (Homo sapiens), P35869; in the data active means activation above about 47%;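 further: 0% = vehicle wells and 100% = reference agonist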
Target sequence (P35869 whole entry, looked up): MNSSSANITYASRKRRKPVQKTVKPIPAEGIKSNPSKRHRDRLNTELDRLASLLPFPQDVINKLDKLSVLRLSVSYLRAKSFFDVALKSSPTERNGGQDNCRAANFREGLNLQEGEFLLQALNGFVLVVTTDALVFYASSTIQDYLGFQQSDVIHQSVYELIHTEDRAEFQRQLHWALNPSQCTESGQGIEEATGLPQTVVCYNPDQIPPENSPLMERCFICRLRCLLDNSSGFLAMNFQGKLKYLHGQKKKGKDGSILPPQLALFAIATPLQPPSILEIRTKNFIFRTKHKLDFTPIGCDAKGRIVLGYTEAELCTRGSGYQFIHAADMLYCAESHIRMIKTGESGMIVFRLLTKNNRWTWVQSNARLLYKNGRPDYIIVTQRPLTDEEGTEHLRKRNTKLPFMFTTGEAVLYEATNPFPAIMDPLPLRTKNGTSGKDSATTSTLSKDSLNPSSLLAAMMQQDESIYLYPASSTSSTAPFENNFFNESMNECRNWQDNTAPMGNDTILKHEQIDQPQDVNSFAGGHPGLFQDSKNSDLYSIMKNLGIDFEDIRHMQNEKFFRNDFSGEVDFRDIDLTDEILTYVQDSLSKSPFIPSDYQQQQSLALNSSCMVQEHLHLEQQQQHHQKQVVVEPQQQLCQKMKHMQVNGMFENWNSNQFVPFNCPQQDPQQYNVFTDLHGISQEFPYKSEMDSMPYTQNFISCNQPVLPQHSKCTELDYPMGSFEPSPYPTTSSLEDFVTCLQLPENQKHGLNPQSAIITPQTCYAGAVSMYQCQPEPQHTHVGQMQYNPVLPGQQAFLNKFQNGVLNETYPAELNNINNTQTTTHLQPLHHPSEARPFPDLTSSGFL
HSF-1 act = HSF-1 activators, primary screen, NIH3T3-HGL cells, MG132 stress, luminescence, single point. activation, % at 9 µM. NIH3T3-HGL HSF-1 luciferase reporter, 8 h; 100% = twice DMSO control signal. actives 1.7% (n = 300,000);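 active means mean replicate activation of at least 50% with a set share of replicates each reaching 50%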;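 further: 0% = median of the neutral control wells and 100% = twice that signal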
FXN GAA850 act = FXN promoter activators, primary screen, cell-based, luciferase luminescence, HEK293 lucGAA850; actives 0.56% (n = 360,000); activation, % at 6 µM; HEK293 lucGAA850 FXN promoter luciferase reporter, 24 h; percent of 10 µM SAHA response; AID 540364, 2011;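 active means activation above the average of all compounds screened plus 3 SD, cutoff fixed separately per campaign, cut at about 7.5% in these data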;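 further: 0% = DMSO wells and 100% = 10 µM SAHA wells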
HSF1 inh = HSF1 inhibitors in luciferase reporter cells, primary screen, cell-based, NIH3T3, luminescence; NIH3T3-HGL HSE-luciferase, MG132-induced, luminescence 8 h; active compounds read low; activity change, negative = inhibition, % at 7.5 µM (by protocol); actives 0.77% (n = 300,000); AID 2098, 2009;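 active means more than half of replicate wells show activity change below -50%, luminescence cut by over half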;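 further: luciferase reports HSF-1 transcriptional activity via heat shock element; 0% = median of DMSO wells and -100% = zero luminescence signal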
HSP90 inh = HSP90 inhibitors, primary screen, cell lysate, luminescence. Rabbit reticulocyte lysate, luciferase refolding luminescence, 3 h. inhibition, % at 5.6 µM. actives 0.91% (n = 290,000);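 active means inhibition above the screen-wide mean plus 3 SD, computed separately per campaign, cut at about 16% in these data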;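 further: 0% = DMSO wells and 100% = 60 µM geldanamycin wells; inhibitors lower the luminescence because luciferase stays unfolded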
AHR act confirm = AHR activators, confirmation, cell-based, luminescence, luciferase reporter, human; human cells, AHR-responsive luciferase reporter; activation, % at 9 µM; AID 2845, 2010; shares compounds with AHR act; actives 87% (n = 2,300); in the data active means activation above about 49%;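 further: HepG2 hepatoma cells carrying a DRE-driven firefly luciferase reporter; 0% = vehicle wells and 100% = reference agonist wells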
PXR counter = human PXR activators, counter-screen for AHR activator project, cell-based, luciferase luminescence; shares compounds with AHR act; cell-based PXR reporter; activation, % at 11.6 µM; actives 88% (n = 2,300); in the data active means activation above about 11%;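 further: human hepatoma DPX-2 cells expressing full-length human PXR; 0% = DMSO and 100% = reference agonist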
* hit, by the source's call; nt = no result given; + = active, no number. A selection: hits, their analogues and other compounds. The true share with any hit is near 5.9%.

SMILES	DAX1 inh	AHR act	HSF-1 act	FXN GAA850 act	HSF1 inh	HSP90 inh	AHR act confirm	PXR counter
CC(=O)Nc1cccc(OCC(=O)Nc2ccc(F)cc2)c1	-1	85*	11	2	11	7	76*	nt
Cc1cc(NCCOCCO)n2ncc(-c3ccc(Cl)cc3)c2n1	4	126*	20	-2	7	-2	142*	28*
Cc1ccsc1C1NC(=O)c2c(sc3c2CCN(C)C3)N1 (stereo not given)	0	92*	0	-1	6	0	54*	17*
O=C(Nc1ccc2c3c(cccc13)CC2)c1ccco1	-1	5	11	2	10	-1	nt	nt
NC(=S)N/N=C/c1ccc(-c2ccccc2)o1	2	93*	-3	0	2	4	32	21*
Cc1cc(C)c(N2C(=O)C3C4CC(=O)C(c5ccccc54)C3C2=O)c(C)c1 (stereo not given)	1	3	9	-1	1	-4	nt	nt
CCOC(=O)c1sc(NC(=O)C2CCCO2)c(C(=O)OC)c1C (stereo not given)	nt	nt	nt	nt	nt	0	nt	nt
O=C(CN1CCOCC1)n1c2ccccc2c2ccccc21	0	18	-10	1	2	-2	nt	nt
NC(=S)N/N=C\c1ccc(-c2cccc(Cl)c2Cl)o1	0	107*	2	1	0	4	110*	26*
C/C(CC(=O)Nc1cc(Cl)ccc1Cl)=N\NC(=O)c1ccco1	1	91*	32	4	31	-1	12	16*
CCC(CC)C(=O)N(C)c1c(C)nc2c(OCC3CCCCC3)cccn12	nt	nt	nt	-2	nt	nt	nt	nt
CCn1c2ccccc2c2cc(NC(=O)CSc3nnnn3-c3ccccc3)ccc21	0	82*	nt	-1	nt	-3	133*	+
CCOc1ccc(/C=N/n2cc(-c3ccccc3)[nH]c2=S)cc1	1	84*	22	2	2	3	108*	nt
Cc1ccc(/C=N/NC(=O)CSc2nc3ccccc3n2C)s1	-1	108*	3	-2	-1	-2	92*	52*
Cc1ccccc1C(=O)O/N=C(\N)c1ccc([N+](=O)[O-])cc1	-1	15	33	0	9	-3	nt	nt
COC(=O)C1=C(c2ccc(OC)cc2)OC(=O)C1(C)C	0	3	-3	1	-1	-7	nt	nt
O=C(Nc1ccc(Cl)cc1F)c1cccc2ccccc12	0	100*	24	3	12	-1	119*	12*
Cn1c(=O)n(C)c2cc(NC(=O)c3cccc([N+](=O)[O-])c3)c(Br)cc21	0	101*	14	1	0	0	101*	10
CCOC(=O)c1ccccc1-c1csc(NS(=O)(=O)c2ccc(Cl)cc2)n1	1	-4	7	-3	18	0	nt	nt
CCc1cc(C(=O)NNC(=S)NCc2ccccc2)cs1	0	0	4	4	11	-4	nt	nt
C/C(=N\NC(=O)c1c[nH]c2ccccc12)c1ccc(C)o1	2	82*	8	0	1	0	119*	17*
COCCN(C(=O)CCCc1nc2ccccc2s1)c1c(N)n(CC(C)C)c(=O)[nH]c1=O	0	6	nt	1	nt	nt	nt	nt
O=C(CSc1ccc(-c2ccccn2)nn1)Nc1cccc(F)c1	0	10	-7	-1	15	4	nt	nt
COc1ccccc1N1CCN(C(=O)c2cccc(S(=O)(=O)N3c4ccccc4CC3C)c2)CC1 (stereo not given)	-2	nt	nt	-5	nt	nt	nt	nt
CSC(=NC#N)N1CCN(c2cccc(Cl)c2)CC1	1	115*	19	-1	14	-4	7	41*
SMILES	DAX1 inh	AHR act	HSF-1 act	FXN GAA850 act	HSF1 inh	HSP90 inh	AHR act confirm	PXR counter
O=C(Nc1ccccc1Oc1ccccc1)C1=COCCO1	0	0	-14	-1	0	-1	nt	nt
O=C(Nc1ccc(Cl)cc1)c1ccc2snnc2c1	1	129*	30	2	22	-4	103*	26*
C=CCc1ccccc1OCCOc1ccc([N+](=O)[O-])cc1/C=N/NC(N)=O	0	111*	-20	1	-6	-3	90*	35*
CCOC(=O)c1c2ccc(OCC(=O)NN)cc2n2ccccc12	0	86*	15	-2	13	3	90*	12*
OCCSc1ncnc2c1oc1ccccc12	-1	-4	13	3	6	1	nt	nt
Cc1sc(NC(=O)C2CSC3(C)CCC(=O)N23)nc1-c1ccc(F)cc1 (stereo not given)	1	151*	22	2	24	3	101*	151*
O=c1[nH]cc(N2CCCCCC2)c(=O)[nH]1	0	-3	-15	0	5	1	nt	nt
COc1ccc(NCc2ccsc2)cc1	0	1	11	0	4	-6	nt	nt
CC(=O)c1ccccc1NC(=O)CSc1n[nH]c(=O)n1C1CC1	2	25	nt	0	nt	nt	nt	nt
O=C1c2ccccc2C(=O)N1CCOc1ccccc1	2	97*	125*	2	80	-2	167*	21*
CN(C(=S)NC(=O)c1ccc(Cl)cc1)C1CCCCC1	2	91*	-29	4	-13	8	113*	94*
CCn1nc(C(=O)Nc2ccccc2C)c(Cl)c1Cl	0	90*	9	-1	2	-5	26	17*
CC(=O)Nc1ccc(NC(=O)C(C)OC(=O)CCc2c[nH]c3ccccc23)cc1 (stereo not given)	1	2	1	1	-1	nt	nt	nt
CC[C@]12c3[nH]c4ccc(Cl)cc4c3CCN1C(=O)[C@@H](CC(=O)NCC13CC4CC(CC(C4)C1)C3)C[C@@H]2C(=O)N1CCN(C(=O)C2CC2)CC1	-1	nt	nt	6	nt	nt	nt	nt
COCCNC(=S)N/N=C/c1ccc(-c2ccc([N+](=O)[O-])cc2)o1	-1	128*	20	-1	5	2	89*	11*
Cc1ccc(-n2nc3cc(C)c(N)cc3n2)cc1	3	22	18	3	20	2	nt	nt
CCOC(=O)N1CCN(C(=O)CCCn2nc(C)c3sc4ccccc4c3c2=O)CC1	-2	-8	4	4	-5	5	nt	nt

Assay outcomes as filed in PubChem BioAssay.
